Vif imaging: inhibitors of HIV Vif; inhibition, % at 7.49 µM; HEK293T cells, Vif self-association by quenched fluorescence, imaging, 24 h; hit rate 0.35% among 340,000; in the data active = inhibition above about 50%, passing the limit was not always enough
aDG glyco up: increases alpha dystroglycan glycosylation; activation, % at 10 µM; Pro5-aDG cells, alpha-DG glycosylation AlphaScreen (IIH6); 0% Pro5, 100% B10-LARGE cell signal; hit rate 0.22% among 360,000;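 active = activation of at least 8% versus controls, or a plate z-score of at least 8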;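 note: Pro5 are CHO cells carrying HIG-tagged alpha-DG that lacks glycosylation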
H9c2 protect: protects H9c2 cardiomyocytes from peroxide injury. protection from H2O2 cell death, % at 20 µM. hit rate 0.63% among 360,000. H2O2 injury protection, ATPLite, 2 h;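 active = compounds giving at least 50% protection of heart cells from peroxide-induced death in the single-dose screen, raw or plate-pattern-corrected value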;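 note: 0% = DMSO wells with peroxide and 100% = DMSO wells without peroxide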
N-glyco inh: N-linked glycosylation inhibition; AID 588692; hit rate 0.23% among 360,000; D54 ERlucT glycosylation luciferase reporter, 24 h; percent of 100 nM tunicamycin response; reporter increase, % at 12.5 µM;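 active = mean luciferase reporter signal, scaled so untreated is 0 and the glycosylation-blocking control 100, at or above a set limit in every replicate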;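 note: luciferase carries N-glycosylation sites so blocking glycosylation raises the light; 0% = median of neutral control wells and 100% = median of 100 nM tunicamycin wells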
ARNT-TACC3 inh: disrupts binding between human ARNT and TACC3; hit rate 0.66% among 390,000; AlphaScreen His-ARNT PAS-B/GST-TACC3 binding, luminescence; TACC3 fragment carries E629A point mutation; Q9Y6A5; inhibition, % at 9.99 µM;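 active = mean inhibition of replicates at least 50% and at least half of replicates each reaching 50%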;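 note: 0% = complete ARNT plus TACC3 wells and 100% = ARNT alone without TACC3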
* hit, by the source's call; ? = inconclusive; / = no result shown; + = active, no number. Compounds with a hit are over-represented: about 1.7% of the library has one in this group of screens.

SMILES | Vif imaging | aDG glyco up | H9c2 protect | N-glyco inh | ARNT-TACC3 inh
O=C(NCC1CCCO1)C(=O)N/N=C/c1ccc(O)c(Cl)c1 (configuration not stated) | 15 | 0 | -2 | 1 | -1
COCc1cn(CC[C@@H]2CC[C@@H](NC(=O)c3ccc(F)cc3)[C@@H](CO)O2)nn1 | / | / | / | / | -7
COc1ccc(S(=O)(=O)N(C(=O)c2ccco2)c2cc3sc(=O)oc3c3ccccc23)cc1 | -6 | 7.6* | -6 | 5 | 29
C[C@@H]1CN([C@@H](C)CO)C(=O)c2cc(NC(=O)NC3CCCCC3)ccc2O[C@@H](C)CCCCO[C@@H]1CN(C)C | / | / | / | / | 4
CCc1ccc(S(=O)(=O)/N=C2\C=C(NS(=O)(=O)c3ccccc3)C(=O)c3ccccc32)cc1 | 7 | 1 | -5 | 1 | 19
CC(=O)c1cccc(NC(=O)C(C)OC(=O)CCc2nc3ccccc3c(=O)[nH]2)c1 (configuration not stated) | 5 | 0 | 52* | 0 | -6
CN(C)CCN(C(=O)c1ccc2c(c1)OCCO2)c1nc2ccc(Cl)cc2s1 | 0 | 0 | 29 | -4 | 46*
COc1ccc(CNC(=O)CN2C(=O)NC(c3ccccc3)(c3ccccc3)C2=O)cc1 | 110* | 0 | 7 | 2 | -2
C[C@H](CO)N1C[C@H](C)[C@H](CN(C)C(=O)CN(C)C)Oc2cc(C#CC3CC3)ccc2S1(=O)=O | / | / | / | / | 3
CSc1n[nH]c(NC(C)=O)n1 | -3 | 0 | 8 | 2 | -4
COc1cc(/C=N/NC(=O)c2ccccc2O)ccc1OCC(=O)Nc1ccccc1 | 2 | 0 | 78* | -4 | -3
COc1ccc(-c2nc(CS(=O)(=O)CC(=O)NCCc3ccccc3)c(C)o2)cc1 | 56* | 0 | 1 | 2 | 0
COc1ccc(NC(=O)N(C)C[C@@H]2OCCCC[C@@H](C)Oc3ccc(NS(=O)(=O)c4ccc(OC)cc4)cc3C(=O)N([C@@H](C)CO)C[C@H]2C)cc1 | / | / | / | / | 24*
Cc1cc2nc3ccc(=[N+](C)C)cc-3sc2cc1N | -18 | 36* | -26 | -20 | 38
O=C(Nc1ccc2c(c1)OCO2)c1cnn2c(C(F)(F)F)cc(-c3ccco3)nc12 | 1 | 0 | 93* | 1 | -3
O=C(C1CC1)N1CC[C@@H]2[C@H]1c1cc(-c3cccc(F)c3)ccc1N[C@@H]2CO | / | / | / | / | 7
Cc1noc(C)c1S(=O)(=O)Nc1ccc2c(c1)C(=O)N([C@H](C)CO)C[C@@H](C)[C@@H](CN(C)Cc1ccncc1)OCCCC[C@@H](C)O2 | / | / | / | / | 8
COc1ccc(S(=O)(=O)N(C)C[C@H]2OCCCC[C@@H](C)Oc3ccc(NC(=O)c4ccncc4)cc3C(=O)N([C@@H](C)CO)C[C@H]2C)cc1 | / | / | / | / | -1
Cc1csc(N/N=C/c2ccc([N+](=O)[O-])cc2)n1 | 12 | 0 | 3 | 5 | 2
O=C(N/N=C/c1ccc(O)cc1O)NC12CC3CC(CC(C3)C1)C2 | -3 | 0 | 52* | 1 | -7
COc1ccccc1NC(=O)COc1ccc(/C=N/NC(=O)c2cccnc2)cc1 | -5 | 0 | 51* | 0 | -3
C=CCSc1nnc(-c2cc3c(-c4ccccc4)nn(C)c3s2)n1C | -4 | 2 | 48 | 8 | 48*
Cc1cccc(N2CCN(C(=O)c3ccc4c(c3)NC(=O)C(CSCc3cccc(F)c3)N4)CC2C)c1 (configuration not stated) | 61* | 0 | 8 | 1 | 0
CCc1nc(N2CCN(C(=O)CCCl)CC2)c2c3c(sc2n1)CCCC3 | -1 | 0 | 2 | 0 | /
CC(=O)N(C)C[C@@H]1Oc2cc(-c3ccc(C#N)cc3)ccc2S(=O)(=O)N([C@H](C)CO)C[C@@H]1C | / | / | / | / | +
SMILES | Vif imaging | aDG glyco up | H9c2 protect | N-glyco inh | ARNT-TACC3 inh
c1ccc(-c2cc(-c3nnc4n3N=C(c3ccc5ccccc5c3)CS4)[nH]n2)cc1 | / | 0 | -24 | 46* | -16
O=C(N/N=C/c1ccc(F)cc1)c1sccc1OCc1ccc(F)cc1 | / | 0 | 2 | ? | -1
O=C(CN1CCN(c2ccccn2)CC1)Nc1ccc([N+](=O)[O-])cc1C(=O)Nc1ccccc1F | -3 | 0 | 63* | -4 | -25
O=C(NCc1ccccn1)c1n[nH]c2ccccc12 | 4 | 0 | 2 | 0 | 24*
O=C1COc2ccc(-c3n[nH]c(=O)c4ccccc34)cc2N1 | 3 | 0 | 59* | -2 | -3
Cc1ccn2c(C(=O)NN=C3CCCCCCC3)c(C)nc2c1 | -1 | 0 | 21 | 1 | -11
